# Assay results reported in PubChem BioAssay (EPA / NIEHS).
# “And” between values parts separate entries of the source, which are not always exact repeats. Identical values can stand only once. Results filed as inconclusive are left out. The source made the active and inactive calls. How the source made its calls: active means hit-call score of the fitted dose curve at least 0.9, where 1 is the maximum; inconclusive means response in the unintended direction; inactive means score below 0.9.
# What was measured:
# [1] = biological target: human Ephrin type-B Receptor 2 (EphB2), EPHB2 (gene 2048) (UniProt P29323); assay: NVS_ENZ_hEphB2: NovaScreen (NVS) Enzymatic Assay for human Ephrin type-B Receptor 2 (EphB2) (AID 2283156)
# Experimental: NVS_ENZ_hEphB2 is a biochemical, single-readout assay that uses extracted gene-proteins in a cell-free assay. Measurements were taken 1 hour after chemical dosing in a 384-well plate.NVS_ENZ_hEphB2 is one of one assay component(s) measured or calculated from the NVS_ENZ_hEphB2 assay. It is designed to make measurements of enzyme activity, a form of enzyme reporter, as detected with fluorescence intensity signals by Fluorescence and electrophoretic mobility shift technology.Data from the assay component NVS_ENZ_hEphB2 was analyzed into 1 assay endpoint. This assay endpoint, NVS_ENZ_hEphB2, was analyzed in the positive analysis fitting direction relative to DMSO as the negative control and baseline of activity. Using a type of enzyme reporter, loss-of-signal activity can be used to understand changes in the enzymatic activity as they relate to the gene EPHB2. Furthermore, this assay endpoint can be referred to as a primary readout, because this assay has produced multiple assay endpoints where this one serves a enzymatic activity function. To generalize the intended target to other relatable targets, this assay endpoint is annotated to the kinase intended target family, where the subfamily is receptor tyrosine kinase. […]
# [2] = biological target: human FYN Proto-Oncogene, Src family Tyrosine Kinase (Fyn), FYN (gene 2534) (UniProt P06241); assay: NVS_ENZ_hFyn: NovaScreen (NVS) Enzymatic Assay for human FYN Proto-Oncogene, Src family Tyrosine Kinase (Fyn) (AID 2283161)
# Method in brief: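 Recombinant enzyme with fluorescent substrate, product separated by electrophoretic mobility shift; read 1 h after dosing. Duplicate 25 uM single-point screen, actives retested in concentration series; loss of signal vs DMSO.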
# [3] = biological target: Histone deacetylase 3 (Homo sapiens) (UniProt O15379); assay: NVS_ENZ_hHDAC3: NovaScreen (NVS) Enzymatic Assay for human Histone Deacetylase 3 (HDAC3) (AID 2283163)
# Method in brief: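 Recombinant human HDAC3 with fluorescent substrate, 1 h after dosing; product separated from substrate by electrophoretic mobility shift and read by fluorescence. Primary screen at 25 uM in duplicate; actives (e.g. ≥30% inhibition) retested in concentration-response up to 50 uM.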
# human Ephrin type-B Receptor 2 (EphB2), EPHB2 (gene 2048), sequence (P29323 whole entry, looked up): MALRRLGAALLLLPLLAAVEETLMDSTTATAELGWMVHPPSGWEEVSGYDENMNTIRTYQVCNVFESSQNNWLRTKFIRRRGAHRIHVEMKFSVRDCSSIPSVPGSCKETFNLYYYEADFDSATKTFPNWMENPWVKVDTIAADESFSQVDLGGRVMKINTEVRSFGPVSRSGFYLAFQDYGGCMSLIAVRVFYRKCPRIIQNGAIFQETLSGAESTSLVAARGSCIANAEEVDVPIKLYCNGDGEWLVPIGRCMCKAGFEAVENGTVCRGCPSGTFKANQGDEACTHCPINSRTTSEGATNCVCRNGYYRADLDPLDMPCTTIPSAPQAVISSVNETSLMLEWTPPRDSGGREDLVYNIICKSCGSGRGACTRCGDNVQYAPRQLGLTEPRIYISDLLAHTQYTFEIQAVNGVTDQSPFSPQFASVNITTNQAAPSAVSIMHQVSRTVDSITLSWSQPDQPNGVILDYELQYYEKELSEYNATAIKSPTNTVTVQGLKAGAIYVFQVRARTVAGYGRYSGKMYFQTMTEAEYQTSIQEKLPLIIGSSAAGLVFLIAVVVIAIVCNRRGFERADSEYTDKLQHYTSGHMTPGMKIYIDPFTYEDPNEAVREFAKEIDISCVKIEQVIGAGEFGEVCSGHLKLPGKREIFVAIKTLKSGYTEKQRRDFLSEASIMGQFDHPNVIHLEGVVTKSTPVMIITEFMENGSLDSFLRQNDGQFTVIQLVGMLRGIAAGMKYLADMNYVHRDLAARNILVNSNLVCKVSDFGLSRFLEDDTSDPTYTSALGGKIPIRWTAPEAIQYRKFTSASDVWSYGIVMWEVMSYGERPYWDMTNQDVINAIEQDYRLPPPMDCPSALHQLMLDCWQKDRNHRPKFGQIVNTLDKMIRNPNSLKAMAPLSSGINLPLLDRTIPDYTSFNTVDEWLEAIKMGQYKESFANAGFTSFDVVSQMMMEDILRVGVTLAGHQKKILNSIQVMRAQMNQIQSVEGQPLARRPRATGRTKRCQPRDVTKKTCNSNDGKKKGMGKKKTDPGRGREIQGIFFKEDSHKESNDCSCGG
# Histone deacetylase 3 (Homo sapiens), sequence (O15379 whole entry, looked up): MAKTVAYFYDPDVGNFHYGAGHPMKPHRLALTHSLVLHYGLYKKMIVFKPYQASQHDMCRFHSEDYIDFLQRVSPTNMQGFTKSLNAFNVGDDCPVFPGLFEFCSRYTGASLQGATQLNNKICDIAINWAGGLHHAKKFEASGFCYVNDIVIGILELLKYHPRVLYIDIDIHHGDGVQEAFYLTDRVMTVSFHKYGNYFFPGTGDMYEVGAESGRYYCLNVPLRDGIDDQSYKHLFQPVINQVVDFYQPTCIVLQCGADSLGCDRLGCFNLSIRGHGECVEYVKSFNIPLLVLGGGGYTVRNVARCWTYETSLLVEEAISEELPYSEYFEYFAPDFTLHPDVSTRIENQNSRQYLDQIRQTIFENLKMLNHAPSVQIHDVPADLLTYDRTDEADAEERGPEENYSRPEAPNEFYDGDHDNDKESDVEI
# human FYN Proto-Oncogene, Src family Tyrosine Kinase (Fyn), FYN (gene 2534), sequence (P06241 whole entry, looked up): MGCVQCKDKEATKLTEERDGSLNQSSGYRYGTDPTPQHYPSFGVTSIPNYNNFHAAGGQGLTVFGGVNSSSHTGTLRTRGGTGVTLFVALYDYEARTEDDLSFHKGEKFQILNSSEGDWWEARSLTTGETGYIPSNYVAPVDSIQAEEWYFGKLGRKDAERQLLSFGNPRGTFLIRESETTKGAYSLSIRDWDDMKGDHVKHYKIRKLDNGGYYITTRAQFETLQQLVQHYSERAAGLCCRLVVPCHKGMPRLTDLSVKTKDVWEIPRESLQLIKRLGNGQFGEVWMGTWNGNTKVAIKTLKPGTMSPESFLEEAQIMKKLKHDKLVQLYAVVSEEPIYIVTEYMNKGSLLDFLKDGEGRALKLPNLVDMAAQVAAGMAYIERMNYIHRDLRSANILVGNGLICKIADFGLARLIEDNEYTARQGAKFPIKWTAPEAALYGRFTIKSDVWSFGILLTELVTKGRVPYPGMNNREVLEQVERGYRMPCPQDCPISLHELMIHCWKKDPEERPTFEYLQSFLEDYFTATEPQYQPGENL
smiles,measurement,setting,value
COP(N)(=O)SC (centres undefined),outcome,[1],inactive
CCCN(CCC)c1c([N+](=O)[O-])cc(S(N)(=O)=O)cc1[N+](=O)[O-],outcome,[1],inactive
O=C(Nc1ccccc1)Nc1ccnc(Cl)c1,outcome,[2],inactive
CCCCNC(=O)OCC#CI,AC50,[3],17.5 µM (active) and 14.6 µM (active)
